The source of these data is PubChem BioAssay (NCATS).

Each structure is given as a SMILES string. Several values for one entry are separate records, joined by “and”; a condition that tells them apart may be missing. Equal values may be shown once. Records with an inconclusive call do not appear. Activity calls are given as the source filed them. Unless noted, calls follow the shape of the dose curve; as a rule, active = well fitted curve in the direction sought with a large enough effect; inconclusive = small, poorly fitted or top-dose-only effect, or another doubt; inactive = no such curve, though single readings can be large; an effect the other way counts as inactive or inconclusive.

Experiment [1] in a line: qHTS assay for small molecule agonists of retinoid X receptor alpha signaling (AID 588544; calls by dose curve;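 as to activation: 0% = DMSO basal wells and 100% = reference agonist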). The conditions noted are these: HEK293T RXRa-UAS-bla, beta-lactamase reporter, 18 h; 530 nm emission.
The target of experiment [2] is Retinoic acid receptor RXR-alpha (Homo sapiens) (UniProt P19793). The description is as above. The conditions noted are these: HEK293T RXRa-UAS-bla, beta-lactamase reporter, 18 h; series mostly up to 76.7 µM.
Experiment [3] addresses Thyroid hormone receptor beta (Homo sapiens) (UniProt P10828). Description: qHTS assay for small molecule agonists of thyroid hormone receptor beta signaling (AID 588545; calls by dose curve;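 also: 0% = DMSO only and 100% = 10 nM T3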). The conditions noted are these: TR-UAS-bla GripTite HEK 293, beta-lactamase ratio, agonist mode, 18 h, percent of T3 response, DMSO as zero; series mostly up to 76.7 µM. The method in brief:
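TR-UAS-bla-GripTite HEK 293 cells in medium with 2% charcoal/dextran FBS, 0.1 mM NEAA and 1 mM sodium pyruvate were treated with titrated compounds for 18 hrs at 37 C. Beta-lactamase reporter was read with CCF4 dye (ex 405, em 460/530 nm); EC50 from Hill fits.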
A general note: In qHTS, concentration-response curves come from the screen itself.

Experiment [4] in a line: qHTS assay for small molecule antagonists of retinoid X receptor alpha signaling (AID 588546; active = well fitted inhibition curve with a large enough effect in the signal ratio, with a control signal flat, not every such curve was filed as active; the % refers to the signal ratio;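 also: cells stimulated with 9-cis-retinoic acid as agonist; % is scaled to controls: 0 for no effect and ±100 for the full control effect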). The following applies: HEK293T RXRa-UAS-bla, beta-lactamase ratio, antagonist mode; measured here: W530 green channel, cytotoxicity proxy. The method in brief: (§1)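 Beta-lactamase reporter inhibition, read as CCF4 fluorescence ratio (ex 405, em 460/530 nm) after 2 h at RT. HEK293T UAS-bla cells, 2500/well, were stimulated with 9-cis-RA at 500 or 100 nM final alongside test compound for 18 h at 37 C.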

In experiment [5] the target is Retinoic acid receptor RXR-alpha (Homo sapiens) (UniProt P19793). The experiment is described as above. The following applies: HEK293T RXRa-UAS-bla, beta-lactamase ratio, antagonist mode. The method, boiled down:
as §1

Experiment [6] has as its target Thyroid hormone receptor beta (Homo sapiens) (UniProt P10828). As to the kind of experiment: qHTS assay for small molecule antagonists of thyroid hormone receptor beta signaling (AID 588547; active = well fitted inhibition curve with a large enough effect in the signal ratio, with a control signal flat, not every such curve was filed as active; the % refers to the signal ratio;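 also: cells stimulated with 0.4 nM T3 agonist during compound exposure; % is scaled to controls: 0 for no effect and ±100 for the full control effect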). The following applies: TR-UAS-bla HEK293, beta-lactamase ratio, antagonist mode, 18 h. The method, boiled down: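 TR-UAS-bla GripTite HEK293 cells in 2% charcoal/dextran FBS medium were preincubated 4 h at 37 C, given compound (0.59 nM to 92 uM) plus 0.4 nM T3 (final) for 18 h, then CCF4 for 2 h at RT; Hill fit gave IC50.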

Experiment [7] concerns the target Voltage-gated inwardly rectifying potassium channel KCNH2 (Homo sapiens) (UniProt Q12809). Description: qHTS Assay for Small Molecule Inhibitors of the Human hERG Channel Activity (AID 588834).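 Also: top concentration of the series differs between compounds; % is scaled to controls: 0 for no effect and ±100 for the full control effect; lower thallium flux fluorescence means stronger hERG block; nearly all actives have a fitted effect of over 50% in size.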 The conditions noted are these: U2OS BacMam hERG, FluxOR thallium flux fluorescence; series mostly up to 92.2 µM. The method in brief: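 Concentration-response qHTS measuring drop in thallium-sensitive dye signal. U2OS cells carrying BacMam hERG; compound exposure ~10 min, then stimulation buffer and 2 min read at 1 sec intervals.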

Experiment [8] is described as follows: qHTS assay for small molecule agonists of the antioxidant response element (ARE) signaling pathway (AID 651741; active = well fitted activation curve with a large enough effect in the signal ratio; the % refers to the signal ratio; also: % of control where 0% means no effect). The following applies: HepG2 ARE-bla reporter, beta-lactamase FRET ratio, 16 h; series mostly up to 96 µM. The method in brief:
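Compounds in DMSO are pinned onto HepG2 ARE-bla cells (2,000/well) that were preincubated 5 h; plates stay 16 h at 37 C, then beta-lactamase activity is detected with LiveBLAzer B/G substrate by fluorescence.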

A short description of experiment [9]: qHTS assay for small molecule activators of the nuclear factor-kappa B (NF-kB) signaling pathway (AID 651749; active = well fitted activation curve with a large enough effect in the signal ratio; the % refers to the signal ratio; also: % of control where 0% means no effect). The following applies: NF-kB-bla ME-180 cells, beta-lactamase FRET ratio, 16 h; stronger effect = higher value. The method in brief: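 Screening used 2,000 ME-180 reporter cells per well exposed to pinned compound (23 nL) or DMSO; after 16 hr at 37C, beta-lactamase expression under NF-kB control was assessed through FRET.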

The nature of experiment [10]: qHTS assay for small molecule disruptors of the mitochondrial membrane potential - 1 hr assay (AID 651754; calls by dose curve; also: % is scaled to controls: 0 for no effect and ±100 for the full control effect; nearly all actives have a fitted effect of over 35% in size). The conditions noted are these: series mostly up to 92.2 µM. The method in brief: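 HepG2, 2,000 cells/well, overnight attachment; cpd or DMSO 1 hr, 37C/5% CO2; Mito-MPS dye 30 min, 37C; fluorescence monomer (490/535) and aggregate (540/590).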
Experiment [11] in a line: qHTS assay for small molecule disruptors of the mitochondrial membrane potential - 5 hr assay (AID 651755; calls by dose curve; also: % is scaled to controls: 0 for no effect and ±100 for the full control effect; nearly all actives have a fitted effect of over 40% in size). The conditions noted are these: JC-1-type ratio dye; series mostly up to 92.2 µM. The method, boiled down: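 HepG2 cells, attached overnight at 37C, were exposed to compound or DMSO for 5 hr at 37C, 5% CO2. Mito-MPS dye was then added for 30 min, and fluorescence read at 490/535 nm (monomers) and 540/590 nm (aggregates).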

The target of experiment [12] is Tumor necrosis factor (Homo sapiens) (UniProt P01375). Description: qHTS assay to identify small molecules that stimulate Tumor Necrosis Factor-alpha (TNF-alpha) secretion (AID 651757; active = well fitted curve in the direction sought with a large enough effect in the signal ratio; the % refers to the signal ratio; also: 0% is about no effect). The conditions noted are these: Human cells, HTRF 665/615 ratio; series mostly up to 92.2 µM. The method, boiled down:
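Read-out is HTRF, a TR-FRET sandwich of cryptate- and XL665-labeled anti-TNF-alpha antibodies detecting cytokine secreted by THP-1 cells. Cells had been incubated with test compounds at 37 C for 17 hrs beforehand.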

Experiment [13] in a line: qHTS assay to identify small molecules that stimulate interleukin-8 (IL-8) secretion (AID 651758; active = well fitted activation curve with a large enough effect in the signal ratio; the % refers to the signal ratio; also: 0% is about no effect). The following applies: HTRF ratio (665/615); series mostly up to 92.2 µM. The method in brief:
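THP-1, 2000 cells/well; cpd 16 h, 37 C; add cryptate + XL665 anti-IL-8 Abs; RT 1-3 h; TR-FRET read.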

Experiment [14] can be described thus: qHTS assay for environmental chemicals that activate the Aryl hydrocarbon Receptor (AhR) signaling pathway (AID 651777). Also: % of control where 0% means no effect; nearly all actives have a fitted effect of over 15% in size. The conditions noted are these: 1A2-DRE human hepatoma cells, luciferase, 24 h; activation: stronger effect = higher value. The method in brief: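 AhR activation is scored as a rise in luciferase from a stable DRE–CYP1A2 promoter construct in human hepatoma cells. Treatment lasts 24 hr at 37 C; detection uses One-Glo after 30 min at room temperature.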

Experiment [15] addresses Peroxisome proliferator-activated receptor alpha (Homo sapiens) (UniProt Q07869). As to the kind of experiment: qHTS assay for small molecule agonists of the peroxisome proliferator-activated receptor alpha (PPARalpha) signaling pathway (AID 651778). Also: % of control where 0% means no effect. The following applies: PathHunter PPARalpha complementation, chemiluminescence, 6 h; stronger effect = higher value. The method, boiled down:
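Cells plated at 2,000/well and held overnight at 37 C, 5% CO2, then compound added by pin tool for 6 hr; after PathHunter detection reagent and 60 min at room temperature, chemiluminescence from enzyme complementation was read.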

The target in experiment [16] is Nuclear receptor ROR-gamma (Homo sapiens) (UniProt P51449). Description: qHTS assay for small molecule antagonists of the retinoid-related orphan receptor gamma (ROR-gamma) signaling pathway (AID 651802).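 Also: luciferase reporter luminescence driven by ROR response element; % is scaled to controls: 0 for no effect and ±100 for the full control effect; nearly all actives have a fitted effect of over 60% in size.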 The conditions noted are these: ROR-gamma antagonist cell reporter assay; series mostly up to 92.2 µM. The method in brief:
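CHO, TET-inducible ROR + RORE-LUC reporter, 1536-well qHTS. Compound pinned, doxycycline added, 16hr 37C/5% CO2. ONE-Glo, 30 min RT, luminescence; signal drop scored as antagonism.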

Experiment [17] can be described thus: qHTS assay for small molecule agonists of the antioxidant response element (ARE) signaling pathway measured by Nrf2-dependant transcriptional activity (AID 720636; active = well fitted curve in the direction sought with a large enough effect in the repeat runs; an effect the other way counts as inactive or inconclusive;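 also: HepG2 cells with an ARE-driven luciferase reporter; % of control where 0% means no effect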). The following applies: ARE-luc HepG2, Nrf2 luciferase reporter, 16 h; series mostly up to 92.4 µM. The method in brief:
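First, ARE-luc HepG2 cells attached for 6 hr at 37 C in 1% dialyzed FBS medium. Next, compound or DMSO was added and incubated 16 hr. Finally, ONE-Glo reagent was added and luminescence measured after 30 min.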

Experiment [18] can be described thus: qHTS assay for small molecule antagonists of the retinoid-related orphan receptor gamma (ROR-gamma) signaling pathway - cell viability counter screen (AID 720652; active = well fitted curve in the direction sought with a large enough effect in the repeat runs; an effect the other way counts as inactive or inconclusive;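 also: compound exposure lasted 16 hr before ATP read; % is scaled to controls: 0 for no effect and ±100 for the full control effect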). The conditions noted are these: RORgamma reporter cell line viability counter screen; series mostly up to 92.2 µM. The method, boiled down: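 Luminescence from CellTiter-Glo after 30 min at room temperature reported cellular ATP as the cytotoxicity measure. Cells were the CHO reporter line with doxycycline-induced ROR-gamma expression, exposed to compound for 16 hr at 37 C.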

The nature of experiment [19]: qHTS assay for small molecule agonists of the antioxidant response element (ARE) signaling pathway measured by Nrf2-dependant transcriptional activity - cell viability counter screen (AID 720653; active = well fitted curve in the direction sought with a large enough effect in the repeat runs; an effect the other way counts as inactive or inconclusive; also: % is scaled to controls: 0 for no effect and ±100 for the full control effect). The conditions noted are these: ARE-bla HepG2 viability, CellTiter-Glo ATP luminescence, 16 h; stronger effect = lower value. The method in brief: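 ARE-bla HepG2 cells (2,000/well) rested 5 hrs at 37C/5% CO2, then exposed to compounds in DMSO for 16 hrs. Viability was read in the same wells as intracellular ATP by luminescence, 30 min at room temperature after reagent addition.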

Chain of Thyroid hormone receptor beta (Homo sapiens) (P10828 whole entry, looked up): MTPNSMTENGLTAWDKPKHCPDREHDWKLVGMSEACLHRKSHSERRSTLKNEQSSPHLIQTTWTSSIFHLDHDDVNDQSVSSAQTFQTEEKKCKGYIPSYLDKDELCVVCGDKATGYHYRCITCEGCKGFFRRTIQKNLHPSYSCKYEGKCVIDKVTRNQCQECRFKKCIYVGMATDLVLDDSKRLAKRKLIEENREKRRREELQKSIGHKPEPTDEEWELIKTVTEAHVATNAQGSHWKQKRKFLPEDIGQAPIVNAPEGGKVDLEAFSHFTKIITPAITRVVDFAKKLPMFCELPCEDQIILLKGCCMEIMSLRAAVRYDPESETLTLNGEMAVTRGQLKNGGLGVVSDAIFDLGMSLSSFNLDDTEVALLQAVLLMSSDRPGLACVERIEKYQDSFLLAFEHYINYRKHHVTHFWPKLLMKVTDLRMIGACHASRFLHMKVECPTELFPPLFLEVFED
Chain of Tumor necrosis factor (Homo sapiens) (P01375 whole entry, looked up): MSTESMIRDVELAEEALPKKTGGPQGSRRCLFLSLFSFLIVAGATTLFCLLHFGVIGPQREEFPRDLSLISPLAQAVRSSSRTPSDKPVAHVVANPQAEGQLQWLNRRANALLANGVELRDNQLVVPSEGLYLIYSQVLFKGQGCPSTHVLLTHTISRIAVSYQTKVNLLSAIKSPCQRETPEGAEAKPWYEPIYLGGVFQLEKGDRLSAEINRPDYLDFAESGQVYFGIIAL
Chain of Retinoic acid receptor RXR-alpha (Homo sapiens) (P19793 whole entry, looked up): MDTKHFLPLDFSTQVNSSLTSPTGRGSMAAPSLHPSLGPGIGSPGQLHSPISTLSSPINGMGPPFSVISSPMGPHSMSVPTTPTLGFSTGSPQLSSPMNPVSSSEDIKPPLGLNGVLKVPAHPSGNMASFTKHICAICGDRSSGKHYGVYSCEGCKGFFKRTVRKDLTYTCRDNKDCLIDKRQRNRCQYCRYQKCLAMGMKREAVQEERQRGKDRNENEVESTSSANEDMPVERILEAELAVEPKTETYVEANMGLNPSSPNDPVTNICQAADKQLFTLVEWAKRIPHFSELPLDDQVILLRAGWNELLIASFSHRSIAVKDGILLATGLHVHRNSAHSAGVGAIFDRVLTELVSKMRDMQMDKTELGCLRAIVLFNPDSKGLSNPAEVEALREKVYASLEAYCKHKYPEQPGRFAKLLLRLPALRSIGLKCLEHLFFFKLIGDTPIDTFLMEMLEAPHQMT
Chain of Voltage-gated inwardly rectifying potassium channel KCNH2 (Homo sapiens) (Q12809 whole entry, looked up): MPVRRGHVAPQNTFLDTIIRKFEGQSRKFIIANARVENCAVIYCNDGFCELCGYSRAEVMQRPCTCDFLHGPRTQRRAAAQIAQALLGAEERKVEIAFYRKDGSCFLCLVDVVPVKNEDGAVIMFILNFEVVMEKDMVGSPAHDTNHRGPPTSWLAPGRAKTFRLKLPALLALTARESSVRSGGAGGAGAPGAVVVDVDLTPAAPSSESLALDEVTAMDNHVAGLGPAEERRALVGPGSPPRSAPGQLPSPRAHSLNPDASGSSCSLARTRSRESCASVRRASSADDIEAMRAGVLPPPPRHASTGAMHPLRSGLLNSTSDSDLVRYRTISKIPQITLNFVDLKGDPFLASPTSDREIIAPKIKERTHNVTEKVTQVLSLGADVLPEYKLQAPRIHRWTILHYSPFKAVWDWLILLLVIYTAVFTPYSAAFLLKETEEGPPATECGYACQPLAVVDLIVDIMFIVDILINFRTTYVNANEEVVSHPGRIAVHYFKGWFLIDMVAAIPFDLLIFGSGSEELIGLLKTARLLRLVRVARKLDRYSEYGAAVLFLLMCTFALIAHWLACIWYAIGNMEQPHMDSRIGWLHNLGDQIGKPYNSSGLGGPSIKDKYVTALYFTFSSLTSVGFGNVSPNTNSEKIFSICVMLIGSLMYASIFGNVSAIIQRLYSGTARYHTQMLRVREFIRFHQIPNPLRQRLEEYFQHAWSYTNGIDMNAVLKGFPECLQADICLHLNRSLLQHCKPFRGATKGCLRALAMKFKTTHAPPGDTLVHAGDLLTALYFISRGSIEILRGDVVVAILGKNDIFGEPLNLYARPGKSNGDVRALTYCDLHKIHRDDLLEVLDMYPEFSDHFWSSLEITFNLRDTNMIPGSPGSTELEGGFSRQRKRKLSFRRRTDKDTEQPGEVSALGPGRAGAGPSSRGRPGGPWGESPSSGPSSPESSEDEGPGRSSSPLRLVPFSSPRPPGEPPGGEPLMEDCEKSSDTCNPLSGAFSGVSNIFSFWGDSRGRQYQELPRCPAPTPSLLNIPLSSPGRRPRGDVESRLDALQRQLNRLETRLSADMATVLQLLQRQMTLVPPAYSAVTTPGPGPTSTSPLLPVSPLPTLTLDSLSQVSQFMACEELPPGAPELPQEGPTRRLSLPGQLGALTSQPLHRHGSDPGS
Chain of Nuclear receptor ROR-gamma (Homo sapiens) (P51449 whole entry, looked up): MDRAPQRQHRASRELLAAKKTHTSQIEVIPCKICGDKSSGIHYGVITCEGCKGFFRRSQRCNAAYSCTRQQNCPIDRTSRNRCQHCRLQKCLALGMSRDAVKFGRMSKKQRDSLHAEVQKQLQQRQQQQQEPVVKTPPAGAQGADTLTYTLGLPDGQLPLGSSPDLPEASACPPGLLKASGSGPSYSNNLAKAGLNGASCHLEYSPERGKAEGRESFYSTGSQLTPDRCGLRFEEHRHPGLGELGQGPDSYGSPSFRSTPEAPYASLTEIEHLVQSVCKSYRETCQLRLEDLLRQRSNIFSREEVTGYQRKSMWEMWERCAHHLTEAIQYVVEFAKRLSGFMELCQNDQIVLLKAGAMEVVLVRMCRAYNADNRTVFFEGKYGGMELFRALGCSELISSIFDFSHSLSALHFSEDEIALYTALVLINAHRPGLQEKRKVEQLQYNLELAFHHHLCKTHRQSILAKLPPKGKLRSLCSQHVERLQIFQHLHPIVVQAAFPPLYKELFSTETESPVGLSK
Chain of Peroxisome proliferator-activated receptor alpha (Homo sapiens) (Q07869 whole entry, looked up): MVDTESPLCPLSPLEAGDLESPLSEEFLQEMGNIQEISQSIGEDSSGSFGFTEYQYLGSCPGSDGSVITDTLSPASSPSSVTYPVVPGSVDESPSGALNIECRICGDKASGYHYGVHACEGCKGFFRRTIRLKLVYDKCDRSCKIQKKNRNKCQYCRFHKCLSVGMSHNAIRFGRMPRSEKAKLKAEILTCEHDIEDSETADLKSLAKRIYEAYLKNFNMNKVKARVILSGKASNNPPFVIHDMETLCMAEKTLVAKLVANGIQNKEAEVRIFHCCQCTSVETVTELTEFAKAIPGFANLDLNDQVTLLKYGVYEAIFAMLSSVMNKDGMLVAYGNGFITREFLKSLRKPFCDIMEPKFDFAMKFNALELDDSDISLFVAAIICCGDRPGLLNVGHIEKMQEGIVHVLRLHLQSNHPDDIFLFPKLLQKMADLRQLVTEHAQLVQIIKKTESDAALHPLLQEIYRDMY

Consider `CC(C)Cc1nccs1`, for which the max response is -0.474% in [1]; -5.6% in [4]; 12.1% (inactive) in [5]; -1.04% (inactive) in [15]; 25.9% (inactive) in experiment [19]. Besides, the call in experiment [2], in experiment [3] and in experiment [17] was inactive. Further, the activity change % (negative = inhibition) in [6] is 0.497% (inactive). Further, the Potency entry in experiment [7], in experiment [8], in experiment [10], in [11], in experiment [12] and in [13] was “inactive” in each case. Besides, the Potency entry in experiment [16] and in experiment [18] was “inactive” each time. In addition, the activation in [9] is 0.674% (inactive); in experiment [14], 1% (inactive).

For `C=Cc1ccc(C=C)cc1`, the max response was -1.02% in [1]; -3.44% in [4]; 16.7% (inactive) in [5]; -4.42% (inactive) in experiment [15]; -7.35% (inactive) in experiment [19]. Moreover, the result in [2], in experiment [3] and in [17] was inactive. The activity change % (negative = inhibition) in experiment [6] was -18.2% (inactive). In addition, the Potency entry in [7], in experiment [8], in experiment [10], in experiment [11], in [12] and in [13] was “inactive” each time. The Potency result in [16] and in experiment [18] was “inactive” throughout. Further, the activation was 0.161% (inactive) in experiment [9] and 7.35% (inactive) in [14].

As for `FB(F)F`, the max response in experiment [1] is -9.29%; in [4], 16.6%; in [5], -6.25% (inactive); in experiment [15], -1.82% (inactive); in experiment [19], 3.97% (inactive). Also, the result in [2], in experiment [3] and in experiment [17] was inactive. The activity change % (negative = inhibition) in experiment [6] was 15.2% (inactive). Besides, the Potency result in [7], in experiment [8], in experiment [10], in experiment [11], in experiment [12] and in experiment [18] was “inactive” each time. Besides, the activation in experiment [9] was 5.29% (inactive); in [14], -0.371% (inactive).

For `Nc1cccc(C(F)(F)F)c1`, the max response in experiment [1] was 3.76% and -4.65%; in [4] it was -1.51% and -8.69%; in experiment [5] it was 23% (inactive) and -15.4% (inactive); in [15] it was -0.773% (inactive) and -2.14% (inactive); in [19] it was 1.34% (inactive) and -3.53% (inactive). For the same compound, the result in experiment [2], in experiment [3] and in [17] was inactive. The activity change % (negative = inhibition) in [6] is 5.58% (inactive). The Potency result in experiment [7], in experiment [8], in experiment [11], in [12], in experiment [13] and in experiment [16] was “inactive” in each case. The Potency result in experiment [18] is “inactive”. In addition, in experiment [14], the activation was 0.706% (inactive) and 0.403% (inactive).

As to `CCOCC(=O)O`, the max response in experiment [1] was -7.45%; in [4], 2.97%; in experiment [5] it was 4.52% (inactive); in [15] it was -1.55% (inactive); in [19] it was 1.2% (inactive). Further, the call in [2], in [3] and in experiment [17] was inactive. The activity change % (negative = inhibition) in experiment [6] is 4.7% (inactive). Besides, the Potency result in experiment [7], in experiment [8], in experiment [10], in [11], in experiment [12] and in experiment [13] was “inactive” throughout. In addition, the Potency result in [16] and in experiment [18] was “inactive” each time. Also, the activation in experiment [9] is 0.266% (inactive); in [14], -0.35% (inactive).

As to `O=C(Cl)c1cccc([N+](=O)[O-])c1`, the max response in [1] was 14.1%; in experiment [4], 0.426%; in experiment [5] it was 24.8% (inactive); in [15] it was -2.24% (inactive); in [19], -1.32% (inactive). Further, the compound was classed as inactive in [2] and in experiment [3]. In addition, the activity change % (negative = inhibition) in experiment [6] is 5.89% (inactive). For the same compound, the Potency result in experiment [7], in [8], in [11], in [12], in [13] and in experiment [16] was “inactive” each time. The Potency entry in [18] was “inactive”. Also, the activation in experiment [9] is -0.912% (inactive).
